PubChem BioAssay AID488969 (Vanderbilt High Throughput Screening Facility, 2010)
The full ranking holds about 110,000 compounds; the median of “z-score” is about -0.1, and the highest 2% start at about 2. The list comes from a sample in which the highest values are over-represented; it also holds similar structures and randomly drawn compounds. Calls of active or inactive are those of the source.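 How the source made its calls: active means z-score in the third read window above 3 or below -3; inactive means the rest.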

These molecules were tested against Metabotropic glutamate receptor 8 (Rattus norvegicus) (UniProt P70579) (assay: rat mGluR8 modulators via GIRK flux, primary screen, cell-based, thallium flux, HTS (AID 488969)). Details: HEK293 rat mGluR8, GIRK (G protein-gated inwardly rectifying potassium channel) thallium flux, FluoZin2; at 10 µM; stronger effect = higher value; submaximal glutamate (EC20) added with thallium.
Chain of Metabotropic glutamate receptor 8 (Rattus norvegicus) (P70579 whole entry, looked up): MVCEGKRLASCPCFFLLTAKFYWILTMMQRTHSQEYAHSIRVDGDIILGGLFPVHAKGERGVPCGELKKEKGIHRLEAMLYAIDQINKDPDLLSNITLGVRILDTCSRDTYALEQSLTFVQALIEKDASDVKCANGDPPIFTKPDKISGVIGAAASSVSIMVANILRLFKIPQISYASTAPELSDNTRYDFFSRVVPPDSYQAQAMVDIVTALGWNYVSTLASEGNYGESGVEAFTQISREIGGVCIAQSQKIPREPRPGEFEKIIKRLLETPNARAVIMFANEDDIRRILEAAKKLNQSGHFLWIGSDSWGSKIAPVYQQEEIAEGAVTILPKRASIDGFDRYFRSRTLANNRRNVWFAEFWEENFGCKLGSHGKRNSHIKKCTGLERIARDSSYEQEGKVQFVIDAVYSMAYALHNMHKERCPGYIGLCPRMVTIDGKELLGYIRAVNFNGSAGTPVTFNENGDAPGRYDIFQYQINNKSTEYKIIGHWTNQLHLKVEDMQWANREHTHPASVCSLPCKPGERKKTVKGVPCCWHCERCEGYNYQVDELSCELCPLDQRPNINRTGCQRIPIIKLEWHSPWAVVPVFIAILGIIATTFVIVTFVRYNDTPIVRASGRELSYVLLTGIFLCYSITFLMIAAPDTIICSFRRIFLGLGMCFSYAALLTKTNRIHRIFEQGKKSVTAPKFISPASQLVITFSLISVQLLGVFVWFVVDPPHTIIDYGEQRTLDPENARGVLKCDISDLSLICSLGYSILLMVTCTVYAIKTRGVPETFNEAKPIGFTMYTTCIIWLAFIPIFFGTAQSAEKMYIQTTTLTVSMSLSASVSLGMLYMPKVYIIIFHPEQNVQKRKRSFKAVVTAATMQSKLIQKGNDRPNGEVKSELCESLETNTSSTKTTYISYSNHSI

Compared with `Cn1c(CNC(=O)c2ccc(Cl)cc2)nnc1SCC(=O)Nc1sc2c(c1C#N)CCCC2`, `CN1CCc2nc(SCc3ccc(Cl)cc3)c(C#N)c(-c3cccs3)c2C1` is lower in z-score: 0.356 for the first, 0.101 for the second.

Compared with `CCN(C(=O)C1CCN(S(=O)(=O)c2cccc3nonc23)CC1)c1ccccc1`, `O=C(NCC1CCCO1)C1CCN(S(=O)(=O)c2cccc3nonc23)CC1` (configuration not stated) is higher in z-score: -0.39 for the first, 0.153 for the second.

Going from `CCOC(=O)c1[nH]c(C)c(/C(O)=C2\C(=O)C(=O)N(CCN(C)C)C2c2ccc(C)o2)c1C` (configuration not stated) to `C=CCn1c(SCC(=O)c2[nH]c(C)c(C(=O)OCC)c2C)nc2scc(-c3ccc(OC)c(OC)c3)c2c1=O`, the z-score rises from -0.288 to -0.123.

First: COC(=O)[C@H](CCSC)NC(=O)N1CCC(C)CC1
Second: CCOC(=O)C1CCN(C(=O)CN(c2ccc(OC)cc2)S(=O)(=O)c2c(C)nn(C)c2C)CC1
The z-score of the first is higher: 0.07 for the first, -0.304 for the second.

Compared with `COc1ccc(NC(=O)c2cccnc2Sc2ccccc2)c(OC)c1`, `COc1ccc(C(CC(=O)O)NC(=O)c2ccccc2)cc1OC` (configuration not stated) is higher in z-score: -0.415 for the first, -0.105 for the second.

Going from `COc1cc2c(cc1OC)CN(S(C)(=O)=O)CC2` to `COc1ccc(/C=N/n2c(=S)n(C)c3ccccc32)cc1OC`, the z-score rises from 0.0161 to 0.103.

Compared with `NS(=O)(=O)c1ccc(NC(=O)COC(=O)CCC2CCCCC2)cc1`, `Cc1c(NC(=O)CCC2CCCCC2)c(=O)n(-c2ccccc2)n1C` is higher in z-score: -0.157 for the first, 2.9 for the second.

First: N=c1ncn(CC(O)CO)c2nc(N3CCOCC3)[nH]c12 (configuration not stated)
Second: O=C(CSc1nnc(NC(=O)C2CCC2)s1)Nc1ccc(N2CCOCC2)cc1
The z-score of the first is higher: -0.0516 for the first, -0.322 for the second.

Going from `COc1ccc(C(=O)N(C(C)C)C(C)C)c(OC)c1` to `COc1ccc(OC)c(N(CC(=O)NCc2cccnc2)S(C)(=O)=O)c1`, the z-score rises from 0.14 to 0.361.

Compared with `Oc1[nH]c2ccccc2c1N=Nc1ccccc1F`, `Oc1[nH]c2ccccc2c1N=Nc1ccc(F)cc1` is lower in z-score: 0.0754 for the first, -0.405 for the second.

Going from `Oc1[nH]c2ccccc2c1N=Nc1nc2ccccc2s1` to `Cc1nc2ccccc2c(=O)n1/N=C/c1ccccc1`, the z-score falls from 2.12 to -0.0985.

First: Cc1c(NC(=S)NC(NC(=O)CC(C)C)C(Cl)(Cl)Cl)c(=O)n(-c2ccccc2)n1C (configuration not stated)
Second: CCC(=O)NC(NC(=S)Nc1c(C)n(C)n(-c2ccccc2)c1=O)C(Cl)(Cl)Cl (configuration not stated)
The z-score of the first is higher: 2.53 for the first, -0.491 for the second.

Compared with `CCCC(=O)NC(NC(=S)Nc1c(C)n(C)n(-c2ccccc2)c1=O)C(Cl)(Cl)Cl` (configuration not stated), `Cc1c(NC(=O)N(C)C)c(=O)n(-c2ccccc2)n1C` is higher in z-score: -0.165 for the first, -0.0915 for the second.

Going from `Cc1c(NC(=O)C2CC=CCC2C(=O)O)c(=O)n(-c2ccccc2)n1C` (configuration not stated) to `Cc1c(NC(=O)C2C3C=CC(C3)C2C(=O)O)c(=O)n(-c2ccccc2)n1C` (configuration not stated), the z-score falls from 2.16 to 0.15.

First: Cc1c(NC(=O)CSc2ccccn2)c(=O)n(-c2ccccc2)n1C
Second: Cc1c(NC(=O)CSc2nccn2C)c(=O)n(-c2ccccc2)n1C
The z-score of the first is lower: -0.147 for the first, -0.0895 for the second.

Going from `Cc1c(NC(=O)CCC(=O)N2CCCCC2)c(=O)n(-c2ccccc2)n1C` to `Cc1c(NC(=O)C(=O)/C=C(/O)c2ccccc2)c(=O)n(-c2ccccc2)n1C`, the z-score falls from -0.244 to -0.309.

Going from `Cc1c(NC(=O)CSc2ccccc2C(=O)Nc2cccnc2)c(=O)n(-c2ccccc2)n1C` to `Cc1c(NC(=O)CC(=O)Nc2c(C)n(C)n(-c3ccccc3)c2=O)c(=O)n(-c2ccccc2)n1C`, the z-score falls from 2.06 to -0.0936.

Compared with `O=C(NCCc1ccncc1)C12CC3CC(CC(C3)C1)C2`, `O=C(NC1CCCCC1)C12CC3CC(C1)CC(n1cncn1)(C3)C2` is lower in z-score: 0.467 for the first, -0.163 for the second.

First: CC1CCN(S(=O)(=O)c2ccc3c(c2)oc(=O)n3CC(=O)N2c3ccccc3CC2C)CC1 (configuration not stated)
Second: COc1ccc(S(=O)(=O)N2CCC(C(=O)NCc3ccccn3)CC2)cc1Cl
The z-score of the first is higher: 0.0729 for the first, -0.477 for the second.

Compared with `Cc1cc(C)n(-c2nc(NCC3CCCO3)c3c4c(sc3n2)COC(C)(C)C4)n1` (configuration not stated), `COC(=O)c1[nH]c2ccc(C)cc2c1NC(=O)CN1CCCC(C)(C)C1` is higher in z-score: -2 for the first, -0.603 for the second.

Compared with `C=CCc1cccc(/C=N/NC(=O)CCCNc2ccc(C)cc2)c1O`, `Cc1cccc(N(CC(=O)Nc2ccc(F)cc2)S(C)(=O)=O)c1` is higher in z-score: -0.144 for the first, 0.171 for the second.

Going from `CCCC(C)NC(=O)c1ccc2[nH]c3c(c2c1)CC(C)CC3` (configuration not stated) to `CCN(CC)CCNC(=O)c1ccc2c(=O)n(C3CCCC3)c(=S)[nH]c2c1`, the z-score rises from -0.815 to 0.125.

First: O=C(CSc1ncn(-c2ccccc2)n1)Nc1ccc(Br)cn1
Second: CCC(=O)Nc1ccc2c(c1)ncn2-c1ccccc1
The z-score of the first is lower: -0.314 for the first, 0.261 for the second.

First: COC(=O)c1c(C)[nH]c(C(=O)OCC(=O)NCC(C)C)c1C
Second: CC(CCc1ccccc1)NC(=O)COC(=O)C1=COCCO1 (configuration not stated)
The z-score of the first is lower: -0.00108 for the first, 0.664 for the second.

Compared with `O=C(CSCCO)Nc1cccc([N+](=O)[O-])c1`, `CC(=O)c1cccc(N(CC(=O)Nc2cccnc2)S(C)(=O)=O)c1` is higher in z-score: -1.53 for the first, 0.179 for the second.

First: Cc1c(NC(=O)C(=O)/C=C(\O)c2ccc(Br)cc2)c(=O)n(-c2ccccc2)n1C
Second: Cc1c(NC(=O)C(=O)/C=C(\O)c2ccc(Cl)cc2)c(=O)n(-c2ccccc2)n1C
The z-score of the first is lower: -0.237 for the first, 2.16 for the second.

Compared with `O=C1COc2ccc(C(=O)c3ccccc3C(=O)NCc3ccco3)cc2N1`, `CCCn1c(=S)[nH]c2cc(C(=O)N3CCc4ccccc43)ccc2c1=O` is higher in z-score: 0.0372 for the first, 1.07 for the second.

Compared with `CCOc1cc(C2NN=C(c3ccccc3)S2)ccc1OCc1ccc(F)cc1` (configuration not stated), `CCOc1cc(C2NN=C(c3ccccc3)S2)ccc1OCc1ccccc1Cl` (configuration not stated) is higher in z-score: 0.745 for the first, 0.78 for the second.

First: CC1CCCCN1C(=O)CSc1nnc(-c2cccnc2)n1C1CCCCC1 (configuration not stated)
Second: Cn1c(=O)[nH]c(=O)c2c1nc(N1CCCCC1)n2CCCSc1nnnn1-c1ccccc1
The z-score of the first is higher: 0.109 for the first, -0.187 for the second.

Compared with `COc1ccccc1N(CC(=O)NCc1cccnc1)S(C)(=O)=O`, `Cc1ccc(N(CC(=O)NCc2cccnc2)S(C)(=O)=O)cc1C` is higher in z-score: 0.0794 for the first, 0.196 for the second.

Compared with `O=C(c1ccc(CNc2c(NC3CCCCC3)c(=O)c2=O)cc1)N1CCc2ccccc21`, `O=C(Nc1ccccc1)c1ccc(S(=O)(=O)N2CCCCC2)cc1` is higher in z-score: -0.164 for the first, -0.0563 for the second.

Going from `CCCCCn1c(=O)[nH]c2cc(C(=O)N3CCN(CC)CC3)ccc2c1=O` to `CC(C)c1ccc(C(=O)N2CCCN(C(=O)c3ccc(C(C)C)cc3)CC2)cc1`, the z-score falls from 0.0715 to -0.119.

First: O=C(Nc1ccc([N+](=O)[O-])cn1)c1cc(-c2cccc(Br)c2)nc2ccccc12
Second: COc1cccc(C(CC(=O)Nc2cccc3ccccc23)NC(=O)c2ccccc2)c1 (configuration not stated)
The z-score of the first is lower: 0.61 for the first, 2.17 for the second.

Going from `O=C(Nc1cc(C(=O)N2CCCC2)ccc1N1CCCC1)c1ccccc1` to `O=C(Nc1ccc(N2CCCCC2)c(Cl)c1)c1ccc2c(c1)OCCO2`, the z-score rises from -1.7 to -0.282.

First: Cc1nc2ccccc2c(=O)n1/N=C/c1ccc(O)cc1
Second: COc1cccc(/C=N/n2c(=S)n(C)c3ccccc32)c1OC
The z-score of the first is lower: 0.481 for the first, 2.32 for the second.

Going from `COc1ccc(-n2cnc3cc(NC(=O)c4ccco4)ccc32)cc1` to `CCC(=O)Nc1ccc2c(c1)ncn2-c1ccc(OC)cc1`, the z-score rises from -1.7 to 2.82.

Compared with `O=C(O)c1ccc(CNCc2c(Cl)cccc2Cl)cc1`, `COc1ccc(C(=O)Nc2ccc3c(c2)OCCO3)cc1` is lower in z-score: 0.0291 for the first, -0.168 for the second.

Going from `O=c1[nH]cnc2c1nc(SCc1ccccc1)n2C1OC(CO)C(O)C1O` (configuration not stated) to `Nc1nc(SCc2ccc([N+](=O)[O-])cc2)c2ncn(C3OC(CO)C(O)C3O)c2n1` (configuration not stated), the z-score rises from 1.45 to 2.28.

Going from `CN(C)c1ncnc2c1ncn2C1OC(CO)C(O)C1O` (configuration not stated) to `CCC(C)[C@H](NC(=O)Nc1ccc2c(c1)OCCO2)C(=O)O` (some centres not stated), the z-score falls from -0.162 to -0.196.

Compared with `COc1ccc(C2=CC(=O)OC3(CCCCC3)O2)cc1`, `COc1ccc(Cn2nnnc2C(c2ccncc2)N2CCOCC2)cc1` (configuration not stated) is higher in z-score: -2.37 for the first, 0.39 for the second.

Compared with `O=C(NC(=S)Nc1ccc(N2CCCCC2)c(Cl)c1)c1ccc2c(c1)OCCO2`, `O=C(Nc1ccc(N2CCCC2)c(Cl)c1)c1ccc2c(c1)OCCO2` is higher in z-score: 0.126 for the first, 2.58 for the second.

Compared with `COC(=O)[C@@H](NC(=O)Nc1ccc2c(c1)OCCO2)C(C)C`, `COc1cc(C(=O)Nc2ccc3c(c2)OCCO3)ccc1OC(C)C` is higher in z-score: 0.876 for the first, 2.41 for the second.

Going from `CCOc1ccc(C(=O)Nc2ccc3c(c2)OCCO3)cc1OC` to `CCOc1ccc(C(=O)C(c2ccccc2)N2CCOCC2)cc1` (configuration not stated), the z-score rises from -0.705 to -0.418.

Going from `O=C(COc1ccccc1Cl)NCCCN1CCOCC1` to `CCCCCOc1ccc(C(=O)C(c2ccccc2)N2CCOCC2)cc1` (configuration not stated), the z-score falls from 1.3 to 0.204.

Compared with `COc1cccc(/C=N/n2c(=S)n(C)c3cc(C)c(C)cc32)c1OC`, `COc1ccc(C)cc1C1=Nc2ccccc2C1(C)C` is lower in z-score: 0.276 for the first, -0.42 for the second.

Going from `O=C(CC(NC(=O)c1ccccc1)c1ccccc1)Nc1cccc2ccccc12` (configuration not stated) to `O=S(=O)(Nc1ccc(N=Nc2ccccc2)cc1)c1ccccc1`, the z-score falls from -0.0391 to -0.241.

Going from `Cc1cc(C)nc(SCc2nnc(SCC(=O)Nc3nccs3)n2C)n1` to `COc1ccc(CNC(=O)CN(c2cc(C)cc(C)c2)S(=O)(=O)c2c(C)noc2C)cc1`, the z-score falls from 0.465 to -0.0907.

First: COc1ccc(C(=O)C(c2ccccc2)N2CCOCC2)cc1 (configuration not stated)
Second: COc1cccc(NC(=O)CN(c2cccc(F)c2)S(C)(=O)=O)c1
The z-score of the first is higher: 2.44 for the first, -0.058 for the second.

Compared with `COc1cccc(CNC(=O)CN(c2cc(C)cc(C)c2)S(=O)(=O)c2c(C)noc2C)c1`, `COc1ccc(N(CC(=O)NCc2cccc(OC)c2)S(=O)(=O)c2c(C)noc2C)cc1` is lower in z-score: 2.13 for the first, -0.199 for the second.

First: CC(=O)c1cccc(NC(=O)CN(c2cccc(F)c2)S(C)(=O)=O)c1
Second: CC(=O)c1cccc(N(CC(=O)Nc2ccc(F)cc2)S(C)(=O)=O)c1
The z-score of the first is lower: -0.268 for the first, 2.52 for the second.

`CCOc1cc(C2NN=C(c3ccc(C)cc3)S2)ccc1O` (configuration not stated) was tested, and the z-score was 8.33 (active).
For `CCN1CCN(C(=O)c2ccc3c(=O)n(C4CCCC4)c(=S)[nH]c3c2)CC1`, the z-score was 5.09 (active).
For `O=C(c1ccc2c(=O)n(C3CCCC3)c(=S)[nH]c2c1)N1CCc2ccccc21`, the z-score was 9.93 (active).
`O=c1c2ccccc2nc(-c2ccccc2)n1/N=C/c1ccc([N+](=O)[O-])cc1` was tested, and the z-score was 6.71 (active).
In the case of `COC(=O)[C@H](CC(C)C)NC(=O)Nc1ccc2c(c1)OCCO2`, the z-score is reported as 3.6 (active).
With `COc1cccc(N(CC(=O)Nc2cccc(C(C)=O)c2)S(C)(=O)=O)c1` the z-score was 4.2 (active).
In the case of `COc1cccc(N(CC(=O)NCc2cccnc2)S(C)(=O)=O)c1`, the z-score is reported as 3.97 (active).
